Hits are enriched below; roughly 7.9% of the tested compounds scored in any of these assays.
Marburg entry inh = qHTS for inhibitors of binding or entry into cells for Marburg Virus. Marburg virus pseudotyped entry inhibition, cell reporter. Potency, µM (titrated, usually from 37.8 µM), hits mostly inhibitors. 300,000 tested, 1.8% active; calls by dose curve; tested in HEK293 cells
HCV inh = qHTS Assay for Inhibitors of Hepatitis C Virus (HCV) | Huh7.5.1 HCVcc-Cre infection, luciferase reporter, 44 h | Potency, µM (titrated, usually from 41.8 µM), usual class: inhibitors | 340,000 tested, 3.4% active; active = well fitted inhibition curve with a large enough effect; inconclusive = small, poorly fitted or top-dose-only effect, or another doubt; inactive = no such curve, though single readings can be large or run the other way
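Cells seeded at 1,000/well and cultured 4 h, then compounds added followed by HCVcc-Cre virus (~0.5 moi). After 44 h further culture, luciferase substrate was added, plates held 15 min at room temperature, and luminescence read for 15 sec.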
HCMV inh = qHTS Assay for inhibitors of the human cytomegalovirus (HCMV); HFF cells, HCMV-luciferase reporter, 72 h; active compounds read low; activity change, negative = inhibition, % at 57.5 µM; 410,000 tested, 4.5% active; AID 1259415, 2018; in the data active = activity change below about -60%; inconclusive = no clear call, values can overlap the other calls; inactive = above about -39%
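Steps: HFFs plated, 16 h 37C; compounds added; HCMV-luciferase added to MOI 1 PFU/cell; 72 h 37C; OneGlo reagent, 5 min room temperature; luminescence read, normalized to controls.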
LASV entry inh = qHTS for Inhibitors of binding or entry into cells for Lassa Virus | Lassa virus pseudotype entry inhibition, cell reporter | Potency, µM (doses to about 37.9 µM), actives largely listed as inhibitors | 300,000 tested, 1.2% active; calls by dose curve; tested in HEK293 cells; note: nearly all actives have a fitted effect of over 50% in size
FMDV antiviral = High Throughput Screening for Foot and Mouth Disease Virus Antivirals | FMDV antiviral cell-based qHTS | Potency, µM (series often up to 57.9 µM), hits mostly inhibitors | 410,000 tested, 1.2% active; calls by dose curve; tested in HEK293T cells; note: read-out not given here; nearly all actives have a fitted effect of over 45% in size
Hits are given with their value; i = inactive; ? = inconclusive; nt = no result given.

SMILES	Marburg entry inh	HCV inh	HCMV inh	LASV entry inh	FMDV antiviral
CC(C)(C)c1ccc(C(=O)NCCC(=O)Nc2cc(Cl)ccc2N2CCOCC2)cc1	nt	11µM	i	nt	i
CCNC(=O)[C@@H]1[C@@H](CO)[C@@H]2Cn3c(cccc3=O)[C@@H]2N1Cc1cccc(F)c1	nt	nt	i	nt	nt
N=c1c(C(=O)NCC2CCCO2)cc2c(=O)n3ccccc3nc2n1Cc1ccc(Cl)cc1 (stereo not given)	nt	?	-83.3	nt	i
O=C(NCC1CCCO1)C(c1ccc(F)cc1)N(Cc1ccc(F)cc1)C(=O)Cn1nnc(-c2cccs2)n1 (stereo not given)	i	2.51µM	i	i	i
CN(Cc1ccco1)c1ncncc1-c1ccc2c(c1)OCO2	nt	nt	nt	nt	i
Cc1ccc(C(=O)Nc2ccccc2-c2ccccc2)o1	i	i	-67	i	i
O=C1CC(/C=C/c2ccncc2)=Nc2ccccc2N1	?	?	-99	i	i
CC(=O)c1ccc(NS(=O)(=O)c2c(C)cc(C)cc2C)cc1	?	i	?	?	i
CC(=C/c1ccccc1)/C=N/n1c(-c2ccncc2)n[nH]c1=S	i	i	?	i	i
CCc1nn(C(C)C(=O)NCc2cccc(Cl)c2)c(=O)c2cc3occc3n12 (stereo not given)	nt	8.9µM	i	nt	i
CC(=O)NC12CC3CC(C)(C1)CC(NC(C)=O)(C3)C2	i	nt	-68.6	i	i
COc1cccc(N2CCN(c3ncnc4onc(-c5ccc(F)cc5)c34)CC2)c1	nt	nt	i	i	i
COc1cccc(-c2noc(C3CCCN(C(=O)CC(C)(C)C)C3)n2)c1 (stereo not given)	nt	10µM	i	nt	i
CCOc1cc(C)nc(NCc2ccccc2)n1	i	i	i	i	i
Cc1ccc(C)n1-c1ccc(N2CCOCC2)cc1	i	?	-73	i	i
CN1CCN(C(c2ccc(Br)cc2)c2cc(Cl)c3cccnc3c2O)CC1 (stereo not given)	?	7.9µM	i	?	?
Cc1ccc(F)c(NC(=O)Nc2ccc3snnc3c2)c1	i	nt	-106	i	i
Cc1ccc2c(c1)N(CCCC(=O)NCc1cccc(F)c1)C(=O)CO2	?	nt	i	?	i
COc1cc(C2c3cc4c(cc3OC(Nc3ccc(C(=O)O)cc3)C2C)OCO4)cc(OC)c1OC (stereo not given)	?	i	-60.1	?	i
Oc1ccccc1/C=N/Nc1cc(N2CCCC2)nc(N2CCCC2)n1	2.3µM	?	i	?	i
Cc1nc(-c2ccc(C(=O)Nc3cccc(F)c3)cc2)cs1	5µM	3.5µM	i	?	?
COc1cccc(-c2nccc(NCc3cnc(C)cn3)n2)c1	nt	nt	nt	nt	i
CCN(c1cccc(C)c1)S(=O)(=O)c1ccc(-c2ccc(=O)[nH]n2)o1	nt	i	?	nt	i
Cc1cc(C(N)=O)c2ccccc2n1	i	i	i	i	nt
Cc1cc2oc(=O)c(CC(=O)O)c(C)c2c2occ(C(C)(C)C)c12	i	i	i	i	i
SMILES	Marburg entry inh	HCV inh	HCMV inh	LASV entry inh	FMDV antiviral
Cc1ccc(-n2ncc(C(=O)Nc3cc(Cl)cc(Cl)c3)c2C2CCNCC2)cc1C	nt	12.6µM	-98.7	nt	?
CC1=C(C(=O)OCc2ccc3c(c2)OCO3)C(c2ccc(Cl)cc2)NC(=O)N1 (stereo not given)	2.06µM	?	-85.7	?	nt
N#C/C(C(=O)N1CCOCC1)=C1/SC(Cc2ccccc2)C(=O)N1c1ccccc1 (stereo not given)	i	i	i	i	i
CC1CCCN(CCCCOc2cccc(Br)c2)C1 (stereo not given)	2.9µM	?	i	3.3µM	i
O=C(c1cccnc1)C1CCCN(Cc2ccc3c(c2)CN(C(=O)c2ccc4[nH]ccc4c2)CCO3)C1 (stereo not given)	nt	nt	nt	nt	i
CCCCC[C@]12Cc3cc(OC)c(OC)cc3[C@H](O1)c1c(cc(C)n(-c3ccccc3)c1=O)O2	i	nt	nt	nt	nt
COc1cc(C(=O)NCC(c2ccco2)N2CCOCC2)cc(OC)c1OC (stereo not given)	i	i	i	i	i
CCc1nc(N)nc(N)c1-c1ccc(NCCN)c([N+](=O)[O-])c1	nt	nt	-78	nt	i
NC(N)=Nc1nc2cc([N+](=O)[O-])ccc2o1	nt	i	-70.8	nt	i
Clc1ccc(CN2CCN(c3ncccn3)CC2)cc1Cl	i	i	i	i	i
Cc1cc(Cl)c(OCCOCCN2CCCC(C)C2)c(Br)c1 (stereo not given)	?	?	i	13µM	i
C/C(=N\NC(=S)NCc1ccccc1)c1ccc(Cl)s1	?	11µM	?	i	i
C=CCNC(=O)c1ccc(OC2CCN(S(=O)(=O)N(C)C)CC2)cc1	i	i	i	i	i
Cc1csc(SCC(=O)NCC2Cc3cc(-c4cncnc4)ccc3O2)n1 (stereo not given)	nt	nt	nt	nt	i
C/C(=N\NC(=S)NCc1ccccc1)c1ccc(Br)cc1	i	?	i	?	i
COc1ccc(OC)c(C2=NS(=O)(=O)N(C)C(C(=O)Nc3ccc(F)cc3F)=C2)c1	i	14µM	i	i	?
CN(C)c1oc(/C=C/c2cccs2)nc1S(=O)(=O)c1ccccc1	?	?	?	i	i
COc1cc(OC)c(NC(=O)CSc2cc(=O)n(C)c3ccc(Cl)cc23)cc1Cl	i	nt	i	i	i
CN(C)CCNc1ncnc2oc(-c3ccccc3)c(-c3ccccc3)c12	nt	3.2µM	?	nt	?
COc1ccc(Cc2noc(CN3CCN(c4ccc(Cl)cn4)CC3)n2)cc1OC	?	?	i	?	13µM
COc1ccc(COc2cc(-c3cccc(OC)c3)nc3ccc(NC(=O)c4ccccc4)cc23)cc1	i	?	i	?	?
O=C(Nc1ccc(S(=O)(=O)N2CCCCC2)cc1)c1ccc(CN2CCOCC2)cc1	8.2µM	2.8µM	nt	?	nt
COc1ccc(-c2c(C)oc3c(CN4CCN(C)CC4)c(O)ccc3c2=O)cc1	nt	i	-62.5	nt	i
